Screening results: PubChem, National Center for Advancing Translational Sciences (NCATS)
Compounds with a hit are over-represented: about 10% of the library has one in this group of screens.
3T3 cytotox: Cytotoxic Profiling in NIH 3T3 Cell Line of Diverse Libraries Using Quantitative High-Throughput Screening; NIH 3T3 viability, CellTiter-Glo ATP luminescence, 48-72 h; AID 1345082, 2018; hit rate 4.3% among 94,000; Potency, µM (titrated, usually from 96.7 µM), inactives show at the top dose activity change, negative = cytotoxicity, actives largely listed as inhibitors; note: nearly all actives have a fitted effect of over 55% in size
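Mouse fibroblast NIH 3T3 cells, 400 per well, received compound via pintool and were incubated for 48 or 72 hr prior to CellTiter-Glo ATP luminescence measurement.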
GPT2 inhibitor: Primary qHTS assay for inhibitors of Glutamate pyruvate transaminase 2 (GPT2); Alanine aminotransferase 2 (Homo sapiens), Q8TD30; Recombinant GPT2, coupled pyruvate oxidase/HRP Amplex Red fluorescence; Potency, µM (doses to about 57.7 µM), for inactives: at the highest dose activity change, negative = inhibition, actives largely listed as inhibitors; hit rate 0.25% among 100,000; note: nearly all actives have a fitted effect of over 60% in size
Target sequence (Q8TD30 whole entry, looked up): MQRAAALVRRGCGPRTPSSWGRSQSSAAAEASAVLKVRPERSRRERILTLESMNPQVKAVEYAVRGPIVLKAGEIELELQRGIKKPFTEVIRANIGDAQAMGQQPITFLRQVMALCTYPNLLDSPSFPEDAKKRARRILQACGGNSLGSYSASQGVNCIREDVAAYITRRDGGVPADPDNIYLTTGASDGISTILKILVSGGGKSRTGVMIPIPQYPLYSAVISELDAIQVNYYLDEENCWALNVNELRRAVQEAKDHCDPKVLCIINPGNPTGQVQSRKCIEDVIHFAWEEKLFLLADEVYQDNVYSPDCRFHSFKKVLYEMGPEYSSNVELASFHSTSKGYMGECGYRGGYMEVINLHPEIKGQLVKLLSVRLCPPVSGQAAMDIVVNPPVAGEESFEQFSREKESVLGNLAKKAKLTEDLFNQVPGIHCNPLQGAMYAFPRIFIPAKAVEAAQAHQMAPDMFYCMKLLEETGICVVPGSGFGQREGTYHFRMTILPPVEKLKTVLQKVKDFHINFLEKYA
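Inhibition is scored from Amplex Red fluorescence generated when pyruvate oxidase and HRP act on pyruvate released by GPT2. Reactions contain 10ng/uL enzyme, 250uM a-KG and 2mM L-alanine and run 30 min at room temperature.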
FLuc inh: Firefly luciferase inhibition profiling of diverse chemical library using quantitative high-throughput screening. purified P. pyralis luciferase, luminescence, biochemical. Luciferin 4-monooxygenase (Photinus pyralis), P08659. hit rate 2.5% among 76,000. Potency, µM (top dose mostly 115 µM), most hits filed as inhibitors; note: nearly all actives have a fitted effect of over 65% in size
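Purified P. pyralis luciferase (10nM final) in 50mM Tris acetate pH 7.5, 10mM Mg acetate, 0.01% Tween-20, 0.05% BSA with 10uM D-luciferin and 10uM ATP. Compounds titrated qHTS. Luminescence imaged on CCD.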
HEK293 tox: Cytotoxic Profiling in HEK 293 Cell Line of Diverse Libraries Using Quantitative High-Throughput Screening; HEK 293 viability, ATP luminescence (CellTiter-Glo), 48-72 h; Potency, µM (highest dose often 115 µM), for the others: at the top dose activity change, negative = cytotoxicity, actives largely listed as inhibitors; AID 1345083, 2018; hit rate 6.6% among 94,000; note: nearly all actives have a fitted effect of over 60% in size
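Luminescence from cellular ATP, measured with CellTiter-Glo, indicates HEK 293 viability. Cells plated at 250 cells/well are treated with compound for 48 or 72 hr at 37 degree Celsius before reagent addition.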
hNpr1 antagonist: Natriuretic polypeptide receptor (hNpr1) antagonism - Primary qHTS. Atrial natriuretic peptide receptor 1 (Homo sapiens), P16066. HEK293 hNpr1 GloSensor cGMP, ANP-stimulated luminescence. Potency, µM (doses to about 46.3 µM), without a hit: at the top dose activity change, negative = inhibition, actives largely listed as inhibitors. hit rate 1.6% among 76,000. AID 1347048, 2019; calls by dose curve; note: nearly all actives have a fitted effect of over 60% in size
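Compound pre-incubated 30 min at room temperature on GloSensor-loaded HEK293 cells stably carrying hNpr1 and the pGS-40F cGMP biosensor. Stimulation uses hNppA at 0.1 nM final; luminescence is taken at baseline and 20 min post-agonist.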
The depositor's hits bear a star; i = inactive; ? = inconclusive; . = no result shown; [ ] = dose if it differs, or a comment. Unless noted, calls come from the whole dose curve; as a rule, active = well fitted curve in the direction sought with a large enough effect; inconclusive = small, poorly fitted or top-dose-only effect, or another doubt; inactive = no such curve, though single readings can be large; an effect the other way counts as inactive or inconclusive. % is set by controls: 0 for no effect and ±100 for the full control effect; potency is the fitted concentration of half-maximal effect.

SMILES | 3T3 cytotox | GPT2 inhibitor | FLuc inh | HEK293 tox | hNpr1 antagonist
Cc1ccc(C(=O)N2CCC3(CC2)c2nccn2-c2ccccc2CN3CC(C)C)cc1F | 35µM* | 4% | i | 35µM* | -20%
COc1cc2c(cc1Oc1cccc(N(C)C)c1)NC(=O)C21CCN(c2ncccn2)CC1 | ? | -6% | i | ? | ?
CC(C)NC(=O)OC[C@H]1C[C@@H]2CCN1C[C@@H]2c1cc(-c2ccc3ccccc3c2)nn1C | 28µM* | ? | 40µM* | 28µM* | -25%[70.6 µM]
Cc1ccccc1-c1ccc2n(c1=O)C[C@H]1C[C@@H]2CN(Cc2cccs2)C1 | ? | -1%[88.5 µM] | i | 71µM* | ?
Cn1nc(-c2ccccc2)cc1[C@H]1CN2CC[C@H]1C[C@@H]2CNC(=O)NCc1ccccc1 | 100µM* | i | i | ? | -2%[70.6 µM]
COc1cc2c(cc1CCc1ccccc1)N(C(=O)c1c[nH]c3ccccc13)CC21CCN(C(C)=O)CC1 | 22µM* | -12% | i | 25µM* | -19%
CN1C(=O)[C@@H](Cc2c[nH]c3ccccc23)N=C(c2ccccc2F)c2ccccc21 | . | -8% | . | . | .
COc1ccc(-c2cc([C@H]3CN4CC[C@H]3C[C@@H]4CNC(=O)Nc3ccccc3)n(C)n2)cc1OC | ? | 0% | i | ? | -1%
COc1ccc(S(=O)(=O)NC[C@H]2C[C@@H]3CCN2C[C@@H]3CN2CCC(Cc3ccccc3)CC2)cc1 | 13µM* | 4% | i | ? | -16%
CC(=O)N1C[C@@H]2C[C@H](C1)c1ccc(NC(=O)COc3ccccc3)c(=O)n1C2 | i | i | i | i | -2%[70.6 µM]
COc1ccc2c(c1)CN(C)CC2c1ccc(Cl)c(Cl)c1 (stereo unspecified) | . | -1% | . | . | .
COCC(=O)N1CCC2(CC1)C(=O)Nc1cc(Oc3ccccc3)c(OC)cc12 | -26%[138 µM] | i | i | ? | -5%[70.6 µM]
CC(=O)O[C@H]1C[C@@H](C)O[C@H]2O[C@@H]3CC4CC[C@@H]5C(CC[C@]6(C)[C@@H](C7=CC(=O)OC7)CC[C@]56O)[C@@]4(C=O)C[C@H]3O[C@]21O (stereo partly specified) | . | i | . | . | .
COc1ccccc1-c1cc([C@H]2CN3CC[C@H]2C[C@@H]3CNS(=O)(=O)c2ccccc2)n(C)n1 | 32µM* | 0% | i | ? | 1%
COc1cc2c(cc1Oc1cccc(N(C)C)c1)NC(=O)C21CCN(CC2CC2)CC1 | 79µM* | 3%[88.5 µM] | i | ? | ?
CCOC(=O)[C@H]1CN(C(=O)/C=C/c2ccccc2)[C@]2(C)C(=O)N(CC3CC3)c3ccccc3[C@H]12 | ? | -2%[27.3 µM] | . | 28µM* | .
CN1CCN(C(=O)Cc2c[nH]c3ncc(-c4ccc(Cl)cc4)cc23)CC1 | 28µM* | i | 22µM* | 100µM* | -15%[70.6 µM]
O=C(NCc1ccccc1)[C@H]1CN2CCC1C[C@@H]2Cn1cc(-c2ccccc2)nn1 (stereo partly specified) | -17%[174 µM] | i | i | -28%[172 µM] | -1%[70.6 µM]
COc1ccc(-c2cc3c(cn2)CN(C)CCN3)cc1OC | ? | -46%[88.5 µM] | ? | -43%[172 µM] | -11%[70.6 µM]
CC[C@H]1CN2CC[C@H]1C[C@@H]2CNCc1ccc(OC)cc1 | -24%[230 µM] | i | i | ? | -4%[70.6 µM]
Cn1cc(CN[C@@H]2C[C@H](CO)[C@@H](O)[C@H]2O)c2ccccc21 | -26%[138 µM] | -36%[88.5 µM] | i | -25%[172 µM] | 3%[70.6 µM]
CCCCn1cc(C(=O)c2cccc3ccccc23)c2ccccc21 | . | -9% | . | . | .
COc1cc2c(cc1OCc1ccccc1)N(C(=O)c1cccc3[nH]ccc13)CC21CCN(C)CC1 | 20µM* | -2% | i | ? | 1%
C1=C2CCCN[C@H]2[C@@H]2C[C@H]1[C@H]1CCCCN1C2 | . | -6% | . | . | .
